Columns and labels:
Experiment in all cases: PBM binding z-score (relative to random genomic background probes); higher = stronger binding; sequences stand for … in GC…GCGATTGACAGCGTAGAATGAAGG
[1] = test system: FXR:RXRa (NR concentration 270 nM, RXRa partner concentration 90 nM)
Method in brief: (§1)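 For binding z-scores, the reference was random background probes on custom Agilent 4×180K protein-binding microarrays. These arrays were incubated 1 h with ligand-free nuclear receptor dimers in PBS pH 7.4, 2% milk, 0.02% Triton X-100, 1 mM DTT, 0.2 mg/mL BSA and 0.4 mg/ml salmon testes DNA. Fluorescence was scanned after antibody detection of each partner (one per run) and regression-normalized.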

[2] = test system: LXRa:RXRa (NR concentration 270 nM, RXRa partner concentration 90 nM)
Method in brief: as §1

[3] = test system: LXRa homodimer (NR concentration 270 nM)
Method in brief: as §1

[4] = test system: LXRb:RXRa (NR concentration 270 nM, RXRa partner concentration 90 nM)
Method in brief: as §1

[5] = test system: LXRb homodimer (NR concentration 270 nM)
Method in brief: as §1

[6] = test system: PPARa:RXRa (NR concentration 270 nM, RXRa partner concentration 90 nM)
Method in brief: as §1

[7] = test system: PPARg:RXRa (NR concentration 180 nM, RXRa partner concentration 90 nM)
Method in brief: as §1

[8] = test system: PPARg:RXRa 270nM:90nM, anti-RXR (NR concentration 270 nM, RXRa partner concentration 90 nM)
Method in brief: as §1

[9] = test system: PPARg:RXRa 30nM:10nM, anti-RXR (NR concentration 30 nM, RXRa partner concentration 10 nM)
Method in brief: as §1

[10] = test system: PPARg:RXRa 90nM:30nM, anti-RXR (NR concentration 90 nM, RXRa partner concentration 30 nM)
Method in brief: as §1

[11] = test system: PPARg:RXRa DBDmut IVT, anti-RXR (DBD mutation: RXRa K156A/R161A, NR concentration 270 nM, RXRa partner concentration 90 nM)
Method in brief: as §1

[12] = test system: PPARg:RXRa IVT, anti-PPARg (NR concentration 270 nM, RXRa partner concentration 90 nM)
Method in brief: as §1

[13] = test system: PPARg DBDmut:RXRa IVT, anti-PPARg (DBD mutation: PPARg1 K132A/R137A, NR concentration 270 nM, RXRa partner concentration 90 nM)
Method in brief: as §1

[14] = test system: PPARg DBDmut IVT, anti-PPARg (DBD mutation: PPARg1 K132A/R137A, NR concentration 270 nM)
Method in brief: as §1

[15] = test system: PPARg homodimer (NR concentration 180 nM)
Method in brief: as §1

[16] = test system: PXR:RXRa (NR concentration 270 nM, RXRa partner concentration 90 nM)
Method in brief: as §1

[17] = test system: PXR homodimer (NR concentration 270 nM)
Method in brief: as §1

[18] = test system: RARa:RXR (NR concentration 270 nM, RXRa partner concentration 90 nM)
Method in brief: as §1

[19] = test system: RARa homodimer (NR concentration 270 nM)
Method in brief: as §1

[20] = test system: RARb:RXRa (NR concentration 270 nM, RXRa partner concentration 90 nM)
Method in brief: as §1

| Sequence | PBM binding z-score [1] | PBM binding z-score [2] | PBM binding z-score [3] | PBM binding z-score [4] | PBM binding z-score [5] | PBM binding z-score [6] | PBM binding z-score [7] | PBM binding z-score [8] | PBM binding z-score [9] | PBM binding z-score [10] | PBM binding z-score [11] | PBM binding z-score [12] | PBM binding z-score [13] | PBM binding z-score [14] | PBM binding z-score [15] | PBM binding z-score [16] | PBM binding z-score [17] | PBM binding z-score [18] | PBM binding z-score [19] | PBM binding z-score [20] |
| --- | --- | --- | --- | --- | --- | --- | --- | --- | --- | --- | --- | --- | --- | --- | --- | --- | --- | --- | --- | --- |
| TCACGGAGGACACGAAGGTCAGAGCTTTCCAGAG | 1.21 | 1.07 | 0.259 | 0.963 | -1.12 | 1.99 | 0.712 | 1.52 | 2.16 | 1.87 | 1.52 | 0.826 | -1.19 | -0.604 | 1.45 | 1.98 | 1.22 | 2.3 | 0.266 | 3.44 |
| GCGACTGGGGCAACGCAGGTTACCATAAGGTTGG | 0.326 | 0.211 | -0.468 | 0.14 | -0.947 | 1.52 | 1.61 | 1.27 | -0.287 | 0.414 | 4.39 | 4.13 | -0.305 | -0.763 | -0.0289 | 0.606 | -0.69 | 0.702 | -1.06 | 1.19 |
| CTAACTAGGTCATTGACAGGACAGTGAATAGTAA | 4.3 | 3.33 | 0.788 | 2.12 | 0.469 | 5.03 | 8.17 | 6.99 | 4.79 | 6.51 | 8.21 | 8.94 | 4 | 4.56 | 0.99 | 1.52 | 0.32 | 2.14 | 0.687 | 3.66 |
| ATCTCTAGGTAAAGATAGTTCAGAGAATGCAAAT | 0.206 | 3.56 | 0.259 | 0.69 | 0.411 | 0.663 | 0.843 | 0.494 | 0.309 | 0.609 | 1.37 | 1.42 | 0.582 | 1.54 | 0.983 | 0.864 | 0.342 | 0.707 | 0.924 | 0.573 |
| GCATATAAGTAATACAAGGTGAAAGTCCGATTGT | 0.578 | 0.301 | 0.499 | 0.331 | -0.122 | 0.85 | 0.911 | 0.715 | 0.283 | 0.301 | 0.462 | 0.546 | 0.743 | 0.728 | 0.405 | 0.436 | 0.309 | 1.13 | 0.698 | 0.452 |
| TCTATCAGGCCAGAGGGTCACTCAAGAGGTACGG | 1.28 | 1.42 | -0.272 | 1.32 | 0.048 | 2.51 | 1.7 | 2.98 | 3.16 | 3 | 1.69 | 1.3 | -0.288 | -0.122 | 1.01 | 1.83 | 0.211 | 2.39 | 0.259 | 2.52 |
| ATCTCTAGGCAAAAGTTCAGTGAATCCCGAGGAT | 0.235 | 0.757 | 0.751 | 0.584 | 0.319 | 2.96 | 5.41 | 6.14 | 5.06 | 6.01 | 0.185 | 1.61 | 0.694 | 0.529 | 1.05 | 1.5 | 1.04 | 0.864 | -0.11 | 2.33 |

Reference: the supplement of paper PMC6555819
